# What was measured:
# Test in all cases: growth inhibition (% activity, log2 RLU normalised to DMSO / staurosporine); higher = more growth inhibition
# Conditions in all cases: 33 µM
# DIPGX29 = test system: DIPGX29 (H3.3 K27M diffuse intrinsic pontine glioma line)
# In short: (§1)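 In triplicate, pHGG cell lines and H9-derived neural stem cells were treated for 7 days at 37 °C, 5% CO2 with approved drugs at a single final concentration of about 33 μM, added by pin tool. CellTiter-Glo luminescence, after log2 transformation, was normalised on each plate to % activity between solvent and positive control wells. Growth inhibition is reported as the median across replicates.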
# DIPGX37 = test system: DIPGX37 (H3.3 K27M diffuse intrinsic pontine glioma line)
# In short: as §1
# DIPGX7 = test system: DIPGX7 (H3.3 K27M diffuse intrinsic pontine glioma line)
# In short: as §1
# DIPGX9 = test system: DIPGX9 (diffuse intrinsic pontine glioma line)
# In short: as §1
# HGGX39 = test system: HGGX39 (paediatric high-grade glioma line)
# In short: as §1
# HGGX6 = test system: HGGX6 (H3.3 G34R paediatric high-grade glioma line)
# In short: as §1
# HNSC = test system: HNSC
# In short: as §1
# SUDIPGIV = test system: SUDIPGIV (diffuse intrinsic pontine glioma line)
# In short: as §1
# SUDIPGVI = test system: SUDIPGVI (diffuse intrinsic pontine glioma line)
# In short: as §1
# SUDIPGXIII = test system: SUDIPGXIII (diffuse intrinsic pontine glioma line)
# In short: as §1
SMILES,growth inhibition (DIPGX29) [%],growth inhibition (DIPGX37) [%],growth inhibition (DIPGX7) [%],growth inhibition (DIPGX9) [%],growth inhibition (HGGX39) [%],growth inhibition (HGGX6) [%],growth inhibition (HNSC) [%],growth inhibition (SUDIPGIV) [%],growth inhibition (SUDIPGVI) [%],growth inhibition (SUDIPGXIII) [%]
CC(=O)OCC(=O)[C@@]1(O)CC[C@H]2[C@@H]3CCC4=CC(=O)CC[C@]4(C)[C@H]3C(=O)C[C@@]21C,-5.36,-1.7,-1.09,-3.1,-6.61,-4.47,6.87,-5.64,-7.69,-0.171
CCC[S+]([O-])c1ccc2[nH]c(NC(=O)OC)nc2c1 (stereo not given),3.39,3.5,1.48,2.55,0.691,2.32,3.73,2.81,-0.51,2.63
CCOc1nc2cccc(C(=O)OC(C)OC(=O)OC3CCCCC3)c2n1Cc1ccc(-c2ccccc2-c2nn[nH]n2)cc1 (stereo not given),-1.79,-1.28,-1.84,-0.119,-0.661,0.0529,-2.55,-3.13,-3.95,-0.781
O=C1[C@H](CC[C@H](O)c2ccc(F)cc2)[C@@H](c2ccc(O)cc2)N1c1ccc(F)cc1,0.15,-1.79,1.88,-0.813,-0.454,-1.33,-0.443,-2.25,-5.97,0.864
Nc1nc(=O)c2c([nH]1)NCC(CNc1ccc(C(=O)N[C@@H](CCC(=O)O)C(=O)O)cc1)N2C=O (stereo not given in full),-0.552,0.652,-1.46,-0.907,-0.954,-0.876,0.438,-1.59,0.511,-0.342
CNCCCC12CCC(c3ccccc31)c1ccccc12,-1.06,-0.189,1.34,-1.84,-0.798,-0.808,27.6,-1.99,-4.58,0.908
O=c1c(-c2ccc(O)cc2)coc2cc(O)cc(O)c12,0.891,2.29,2.16,4.34,4.09,2.54,3.99,-1.2,0.172,-2.36
CC(C)c1nc(CN(C)C(=O)N[C@@H](CCN2CCOCC2)C(=O)N[C@H](CC[C@H](Cc2ccccc2)NC(=O)OCc2cncs2)Cc2ccccc2)cs1,3.78,0.997,0.492,2.24,2.07,1.63,1.95,-0.101,3.61,-0.613
C#Cc1cccc(Nc2ncnc3cc(OCCOC)c(OCCO)cc23)c1,6.22,3.87,4.89,4.84,9.77,9.46,31.8,-3.74,2.81,0.549
CN1C[C@@H]2C[C@H]1CN2c1cc2c(cc1F)c(=O)c(C(=O)O)cn2C1CC1,2.67,1.22,2.59,1.98,6.03,1.06,7.67,4.42,3.33,4.88
CCCc1cc(=O)[nH]c(=S)[nH]1,-0.542,1.03,-0.794,1.7,-0.649,-0.265,-0.282,-1.58,0.156,1.61
CCNC(=O)CCC/C=C\C[C@@H]1[C@@H](/C=C/[C@@H](O)CCc2ccccc2)[C@H](O)C[C@@H]1O,0.795,0.309,1.77,0.624,3.66,1.1,1.72,0.456,0.646,-0.283
COC(=O)[C@@H]1CC2=CC(=O)CC[C@]2(C)[C@@]23O[C@@H]2C[C@@]2(C)[C@@H](CC[C@@]24CCC(=O)O4)[C@H]13,0.0665,2.47,-0.276,0.756,1.45,1.56,-0.69,0.898,1.05,0.0503
CC1(C)O[C@@H]2C[C@H]3[C@@H]4C[C@H](F)C5=CC(=O)C=C[C@]5(C)[C@@]4(F)[C@@H](O)C[C@]3(C)[C@]2(C(=O)CO)O1,5.9,6.05,2.96,7.24,5.97,3.53,1.69,1.18,3.97,-0.393
OC(CCN1CCCC1)(c1ccccc1)C1CCCCC1 (stereo not given),-1.59,0.342,-1.45,-1.38,-2.22,-0.386,-0.926,-0.217,-0.619,-1.02
CCCCCCOC(=O)NC(=N)c1ccc(NCc2nc3cc(C(=O)N(CCC(=O)OCC)c4ccccn4)ccc3n2C)cc1,0.869,2.08,1.77,1.32,1.62,2.11,1.37,0.438,2.67,-16.9
CC(=O)OCC(CCn1cnc2cnc(N)nc21)COC(C)=O,-2.6,-4.6,-0.979,-2.76,-5.59,-3.73,33.5,-3.45,-13,2.17
S=c1[nH]cnc2nc[nH]c12,20.1,10.9,25.3,10.6,23.2,24.2,58.1,28.8,13.4,18.8
CCN1CCN(C(=O)N[C@@H](C(=O)N[C@@H]2C(=O)N3[C@@H]2SC(C)(C)[C@@H]3C(=O)O)c2ccccc2)C(=O)C1=O,-0.286,0.221,-0.734,-1.09,-0.282,0.186,-1.83,-0.166,0.068,-11.8
O=NO,0.973,1.57,-0.944,0.322,0.656,1.76,-0.386,-0.178,1.15,-0.00307

SMILES,growth inhibition (DIPGX29) [%],growth inhibition (DIPGX37) [%],growth inhibition (DIPGX7) [%],growth inhibition (DIPGX9) [%],growth inhibition (HGGX39) [%],growth inhibition (HGGX6) [%],growth inhibition (HNSC) [%],growth inhibition (SUDIPGIV) [%],growth inhibition (SUDIPGVI) [%],growth inhibition (SUDIPGXIII) [%]
Cc1ccc2c(Cl)cc(Cl)c(O)c2n1,8.88,2.78,3.99,8.04,4.68,3.09,46,5.39,5.64,3.89
COC(c1ccccc1)(c1ccccc1)[C@H](Oc1nc(C)cc(C)n1)C(=O)O,1.89,2.75,1.17,0.496,2.43,1.67,1.25,-2.2,2.3,-15.1
CC[N+](CC)(CC)CCOc1cccc(OCC[N+](CC)(CC)CC)c1OCC[N+](CC)(CC)CC,2.95,4.13,2.35,3.16,2.47,0.26,1.9,-0.653,3.43,-2.39
CC[C@@H](CO)NCCN[C@@H](CC)CO,-4.2,-0.485,-2.38,-2.09,-0.115,-2.97,-1.6,-3.04,-1.42,-0.832
COc1ccccc1N1CCN(CC(O)COc2cccc3ccccc23)CC1 (stereo not given),0.825,1.5,3.11,4.27,2.32,1.78,0.281,-1.37,0.873,-16
COc1ccc([C@@H]2Sc3ccccc3N(CCN(C)C)C(=O)[C@@H]2OC(C)=O)cc1,-1.14,-1.86,0.795,-0.923,-2.92,-0.0969,-0.232,-1.32,-1.92,0.713
COc1cc(Nc2c(C#N)cnc3cc(OCCCN4CCN(C)CC4)c(OC)cc23)c(Cl)cc1Cl,8.64,2.05,4.98,6.92,9.47,10.9,41.9,-1.39,8.4,1.71
CCc1c(Cl)c(O)c(Cl)c(O)c1C(=O)O[C@H]1[C@H](O)[C@H](OC)[C@H](OC/C2=C\C=C\C[C@H](O)/C(C)=C/[C@H](CC)[C@@H](O[C@@H]3OC(C)(C)[C@@H](OC(=O)C(C)C)[C@H](O)[C@@H]3O)/C(C)=C/C(C)=C/C[C@@H]([C@@H](C)O)OC2=O)O[C@@H]1C,0.669,2.16,0.835,-0.411,9.09,0.0636,11.6,3.19,2.46,0.498
C[C@@H](CN1CC(=O)NC(=O)C1)N1CC(=O)NC(=O)C1,-0.213,0.752,1.24,0.711,0.0185,-0.816,2.52,-0.536,-1.35,-1.67
CCN(CC)C(=O)/C(C#N)=C/c1cc(O)c(O)c([N+](=O)[O-])c1,-0.0111,1.83,-1.51,0.533,0.054,-0.625,-2.42,-1.01,-0.299,1.29
CNC(=O)c1ccccc1Sc1ccc2c(/C=C/c3ccccn3)n[nH]c2c1,12.6,6.36,11.4,17.5,10.9,20.3,60.4,4.73,0.631,5.66
CN1CCN(c2c(F)cc3c(=O)c(C(=O)O)cn4c3c2OCN4C)CC1,0.647,0.371,3.3,2.03,2.92,3.21,2.71,1.21,4.19,-0.0388
COC(=O)C1=C(C)NC(C)=C(C(=O)OC(C)C)C1c1cccc2nonc12 (stereo not given),-2.46,-3.83,1.18,-3.89,-6.2,-4.5,-4.73,-4.11,-12.6,3.66
Cc1ccc(C(=O)c2cc(O)c(O)c([N+](=O)[O-])c2)cc1,-4.7,-1.02,-1.81,-2.4,-1.44,-3.36,0.397,-4.56,-2.71,1.37
CC[C@@]1(O)C(=O)OCc2c1cc1n(c2=O)Cc2cc3c(CN(C)C)c(O)ccc3nc2-1,12.9,21.8,37.9,51.6,40.2,17.2,53.9,48.4,7.54,4.79
CCOc1nc2cccc(C(=O)O)c2n1Cc1ccc(-c2ccccc2-c2noc(=O)[nH]2)cc1,-0.219,0.379,0.841,0.153,0.215,-1.71,0.888,-0.526,1.43,-1.07
CC(C)c1c(C(=O)Nc2ccccc2)c(-c2ccccc2)c(-c2ccc(F)cc2)n1CC[C@@H](O)C[C@@H](O)CC(=O)O,16.8,-10,21.8,7.54,42.1,23,65.6,32.1,-0.629,39.2
OCCN(CCO)c1nc(N2CCCCC2)c2nc(N(CCO)CCO)nc(N3CCCCC3)c2n1,-2.31,-0.429,-1.26,-0.332,2.38,1.04,-0.178,-1.52,-2.93,1.36
CC(C)C(=O)Oc1ccc(CO)cc1[C@H](CCN(C(C)C)C(C)C)c1ccccc1,0.102,-1.82,0.436,0.893,1.59,-1.41,0.95,-0.518,1.55,0.403
CCCc1ncc(C[n+]2ccccc2C)c(N)n1,-4.8,-1.21,-0.627,-2.23,-2.8,-3.52,7.92,-2.86,-5.24,0.241

# — the supplement of paper PMC8253809
